# Screens (PubChem)
# POLK inh: qHTS for Inhibitors of Polymerase Kappa; DNA polymerase kappa (Homo sapiens), Q9UBT6; purified Pol kappa, fluorescent DNA synthesis assay, 10 min; Potency, µM (top dose mostly 107 µM), without a hit: at the highest dose activity, negative = inhibition, most hits filed as inhibitors; actives 0.53% (n = 400,000); AID 588579, 2011; also: potency is read from the fitted curve at half-maximal effect; % is scaled to controls: 0 for no effect and ±100 for the full control effect
#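 Fluorescent qHTS in 1536-well format: enzyme (10 nM) and compound sat 15 min at room temperature before 50 nM substrate (final) was added. Signal taken at 0 and 10 min; no-enzyme buffer wells were negative controls.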
# PI5P4K alpha inh: qHTS for Inhibitors of phosphatidylinositol 5-phosphate 4-kinase (PI5P4K) | PI5P4Kalpha enzyme, ADP-Glo luminescence, 60 min; active compounds read low | max response, % | actives 1.2% (n = 330,000) | AID 652105, 2013; active = max response of -50% or lower; inconclusive = between -30% and -50%; inactive = -30% or higher; also: value at the top dose of about 77 µM; % is scaled to controls: 0 for no effect and ±100 for the full control effect
#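 Human PI5P4Kalpha with substrate in 0.038 M HEPES pH 7.4, 0.28 mM EGTA, 0.1% CHAPS, 5% DMSO; reaction started with 5 microM ATP (final), 60 min at room temperature. ADP formed read by ADP-Glo luminescence.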
# POLH inh: qHTS for Inhibitors of Polymerase Eta. DNA polymerase eta (Homo sapiens), Q9Y253. recombinant Pol eta, fluorescent DNA replication assay. Potency, µM (top dose mostly 114 µM), for inactives: at the highest dose activity change, negative = inhibition, actives largely listed as inhibitors. actives 1.2% (n = 390,000); also: potency is read from the fitted curve at half-maximal effect; % is scaled to controls: 0 for no effect and ±100 for the full control effect
#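 Pol eta at 10 nM preincubated with compounds 15 min at room temperature; reaction started with fluorescent substrate (50 nM final) and read kinetically at 0 and 10 min.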
# Pol iota inh: qHTS for Inhibitors of Polymerase Iota | DNA polymerase iota (Homo sapiens), Q9UNA4 | Pol iota fluorescent replication assay, 10 min | Potency, µM (titrated, usually from 115 µM), for the others: top-dose activity, negative = inhibition, usual class: inhibitors | actives 1% (n = 390,000) | AID 588590, 2011; also: potency is read from the fitted curve at half-maximal effect
#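 Fluorescent replication assay read twice, at 0 min and 10 min after adding 50 nM (final) substrate. Enzyme (10 nM) and compounds were first incubated 15 min at room temperature; enzyme-free buffer wells were negative controls.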
# Pol beta inh: qHTS Assay for Inhibitors of DNA Polymerase Beta | P06746 | Potency, µM (highest dose often 114 µM), without a hit: top-dose activity change, negative = inhibition, most hits filed as inhibitors | AID 485314, 2010 | Pol beta primer extension/strand displacement, fluorescence kinetic | actives 1.3% (n = 340,000); also: potency is read from the fitted curve at half-maximal effect; % is scaled to controls: 0 for no effect and ±100 for the full control effect
#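 Pol beta (10 nM) was preincubated with compound for 15 min at room temperature. The reaction was then started with 50 nM substrate and read immediately and after a further 10 min at room temperature.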
# FEN1 inh: qHTS Assay for the Inhibitors of Human Flap endonuclease 1 (FEN1); P39748; actives 0.35% (n = 390,000); AID 588795, 2011; Potency, µM (highest dose often 114 µM), inactives show at the highest dose activity change, negative = inhibition, usual class: inhibitors; Recombinant FEN1 flap cleavage, fluorescence, 15 min; also: potency is read from the fitted curve at half-maximal effect; % is scaled to controls: 0 for no effect and ±100 for the full control effect; nearly all actives have a fitted effect of over 65% in size
# Target sequence (P39748 whole entry, looked up): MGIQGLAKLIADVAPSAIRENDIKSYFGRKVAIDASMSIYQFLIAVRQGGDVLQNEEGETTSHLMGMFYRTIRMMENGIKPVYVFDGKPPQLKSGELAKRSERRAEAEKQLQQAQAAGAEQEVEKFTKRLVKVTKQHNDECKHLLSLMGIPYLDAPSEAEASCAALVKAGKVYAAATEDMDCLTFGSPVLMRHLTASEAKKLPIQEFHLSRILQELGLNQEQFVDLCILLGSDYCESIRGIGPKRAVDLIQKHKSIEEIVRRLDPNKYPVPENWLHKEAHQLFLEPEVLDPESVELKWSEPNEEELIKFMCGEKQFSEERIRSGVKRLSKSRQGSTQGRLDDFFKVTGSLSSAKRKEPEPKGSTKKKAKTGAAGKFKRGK
#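 Reaction started by adding substrate (50 nM final) to 10 nM enzyme after 15 min room-temperature compound preincubation. Reads at 0 and 15 min, with data normalized and fitted to a four-parameter Hill equation.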
# Starred values were filed as active, the others as inactive; ? = inconclusive; / = no result given; ! = not confirmed by another sample; [ ] = remark or other dose. Hits are enriched below; roughly 2.8% of the tested compounds scored in any of these assays. Unless noted, calls follow the shape of the dose curve; as a rule, active = well fitted curve in the direction sought with a large enough effect; inconclusive = small, poorly fitted or top-dose-only effect, or another doubt; inactive = no such curve, though single readings can be large; an effect the other way counts as inactive or inconclusive.
SMILES,POLK inh,PI5P4K alpha inh,POLH inh,Pol iota inh,Pol beta inh,FEN1 inh
O=C(/C=C/c1ccc(O)c(O)c1)c1ccc(S(=O)(=O)N2CCCCCC2)cc1,-36%,-64*,7.9µM*,?,?,-7%
S=c1[nH]nc(NC2CCCCC2)s1,/,-70*,4%,/,/,/
Cc1cc2nc(C)n(CCCNC(=O)Nc3cccc4ccccc34)c2cc1C,-23%,/,-3%,?,40µM*,-12%
COc1ccc(-n2c(-c3ccc(Cl)cc3Cl)n[nH]c2=S)c(OC)c1,0%,-64*,-19%,57%,49%,-12%
CCCCN(C(=O)c1cc(-c2ccco2)nc2ccccc12)c1c(N)n(CCCC)c(=O)[nH]c1=O,79µM*,-57*,50µM*,18µM*,/,-16%
COC(=O)c1cc2c(ccn2-c2ccc(F)cc2)n1Cc1ccc(OC)cc1,-5%,11,-24%,20%,-22%,-16%
CCn1cc(S(=O)(=O)c2ccc(C)cc2C)c(=O)c2cc(F)c(N3CCCCC3)cc21,-12%,/,4%,-10%,2%,-4%
O=C(/C=C/c1ccco1)NC(=S)Nc1cccc([N+](=O)[O-])c1,?,?,50µM*,?,40µM*,-23%
Cc1cc(-c2ccccc2)nc(Nc2nc3c(C)cccc3c(=O)[nH]2)n1,-3%,1,45µM*,17%,/,17%
C=CCn1c(SCC(=O)NCc2ccco2)nc2ccccc2c1=O,-13%,-1,-7%,-6%,-24%,-9%
CCN(CC)S(=O)(=O)c1nnc(NC(=O)COc2ccc(Cl)cc2)s1,-3%,/,6%,10%,0%,23%
Cc1ccc(CNC(=O)c2c[nH]n3c(=O)c(Cc4ccc(F)cc4Cl)c(C)nc23)cc1,?,/,71µM*,?,50µM*,?
O=C(CSc1nnc2ccccn12)NC(=O)c1ccccc1Cl,?,?,40µM*,28µM*,/,18%
CN(CC(=O)Nc1cccc(F)c1)C(=O)c1ccc(C(=O)c2ccccc2)cc1,-19%,12,-7%,4%,/,-9%
CC(CCC(C)[n+]1cccc(C#N)c1)[n+]1cccc(C#N)c1 (centres undefined),-19%,/,/,?,/,-9%
CCC(=O)NC1=C(NC(C)c2ccccc2)C(=O)c2ccccc2C1=O (centres undefined),-2%,3,-1%,42%,7%,2%
CCOc1ccc(S(=O)(=O)N(C)CC(=O)NCc2ccco2)cc1,5%,4,-8%,-2%,13%,5%
CCOc1ccc(CNC(=O)c2cc3c(=O)n(Cc4cccs4)ccc3nc2C)cc1,12%,/,16%,?,13µM*,1%
C[C@@H]1CN([C@H](C)CO)C(=O)CCCn2nncc2CO[C@H]1CN(C)C(=O)C1CCCCC1,/,-6,-14%,/,/,/
CCOC(=O)C1=C(C)N(Cc2ccccc2)C(=O)NC1c1ccccc1OS(=O)(=O)c1ccccc1[N+](=O)[O-] (centres undefined),6%,-1,-15%,14%,/,-20%
N/C(=N\OC(=O)c1cccc2ccccc12)c1cccc([N+](=O)[O-])c1,-31%,/,-9%,?,50µM*,-19%
CCOC(=O)c1sc(=S)n(-c2ccccc2)c1NC(C)=O,-18%,?,-13%,?,-1%,79µM*
CCCC[C@]12Cc3cc(OC)c(OC)cc3C(O1)c1c(cc(-c3ccccc3)oc1=O)O2,/,/,/,/,10%[22.9 µM],/
COc1ccc2ccccc2c1C1CC(=O)N2CN(Cc3ccco3)CSC2=C1C#N (centres undefined),-42%,?,89µM*,?,50µM*,?
CCC[n+]1c(/C=C/c2c(OC)cc(OC)cc2OC)ccc2ccccc21,-21%,/,/,?,/,28µM*
SMILES,POLK inh,PI5P4K alpha inh,POLH inh,Pol iota inh,Pol beta inh,FEN1 inh
COc1ccc(CNS(=O)(=O)c2cnc(N)nc2)cc1,-1%[60.1 µM],/,-11%,7%,-1%,2%
CC1=C(C(=O)OCc2ccccc2)C(c2ccc3c(c2)OCO3)NC(=O)N1CCCC(=O)O (centres undefined),7%,-78*,-1%,-11%,/,-10%
CCc1cc2c(=O)c(-c3nc4ccccc4n3C)coc2c(CN2CCCCC2C)c1O (centres undefined),-97%,-27,?,32µM*,28µM*,?
CC1=C(c2ccc(C)c(C)c2)S(=O)(=O)N(Cc2ccc(C(=O)NCc3ccccc3F)cc2)C1=O,-11%,/,-9%,10%,-5%,4%
Cc1ccc(NC(=O)CN(C)C(=O)c2cccc(S(=O)(=O)NCc3ccco3)c2)cc1,?,?,?,56µM*,/,-17%
Cc1cc(O)ccc1N=Cc1c(C(F)(F)F)[nH][nH]c1=O,-5%,-22,-1%,8.9µM*,14µM*,?
Cc1ccccc1OCC(=O)NCC(=O)N/N=C/c1ccc(Br)o1,-5%,-6,25µM*,-11%,?,-3%
S=c1[nH]nc(Nc2cccc3ccccc23)s1,-16%,-74*,-11%,35%,32%,1%
Cc1ccccc1OCCCCCNCCO,-4%,/,-15%,?,-1%,9%
